Bioassay records deposited in PubChem BioAssay by Sanford-Burnham Center for Chemical Genomics.
Most compounds without a hit are left out; they make up all but 4% or so of the library.
tim23-1 inh: inhibits growth of tim23-1 mutant yeast. S. cerevisiae tim23-1 growth, BacTiter-Glo luminescence, 24 h. inhibition, % at 20 µM. 330,000 compounds, 1.3% hits;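 active = growth inhibition of the mutant yeast at or above 50%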;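 also: temperature-sensitive mutant grown at 25 °C; plate controls were DMSO-treated mutant yeast for no effect and medium wells lacking yeast for full effect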
TIM10 inh: growth inhibitors of TIM10 yeast strain; 330,000 compounds, 1.4% hits; S. cerevisiae TIM10 strain growth, BacTiter-Glo luminescence, 24 h; inhibition, % at 10 µM;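 active = inhibition of 40% or more at the single tested concentration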;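 also: wild-type TIM10 isogenic control strain grown at permissive 25 °C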
tim10-1 inh: growth inhibitors of tim10-1 mutant yeast; inhibition, % at 20 µM; 330,000 compounds, 2.2% hits; S. cerevisiae tim10-1 ts strain growth, BacTiter-Glo, 24 h;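 active = inhibition of at least 40%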;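 also: mutant grown at 25 °C; 0% = DMSO wells with yeast and 100% = wells holding no yeast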
NALP1 yeast inh: NALP1 inhibition; inhibition, % at 10 µM; 280,000 compounds, 0.61% hits; S. cerevisiae NALP1/ASC/caspase-1 growth, X-gal OD620, 72 h; in the data active = inhibition mostly above about 24%, no sharp cut-off; inactive = mostly below about 32%
NALP3 yeast inh: blocks the NALP3 inflammasome reconstituted in yeast | Yeast reconstituted NLRP3/ASC/caspase-1, beta-gal luminescence, 24 h | inhibition, % at 10 µM | 330,000 compounds, 0.39% hits;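 active = inhibition of 50% or more; inactive = inhibition below 50%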;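 also: plate controls were induced DMSO wells for no effect and uninduced yeast grown without galactose for full effect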
tim10-1 conf: tim10-1 yeast growth inhibition, confirmed; shares compounds with tim10-1 inh; S. cerevisiae tim10-1 ts strain growth, BacTiter-Glo, 24 h; inhibition, % at 20 µM; 7,400 compounds, 56% hits; AID 463213;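 active = inhibition of yeast growth at or above a set limit in either of two repeat tests at 20 µM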;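 also: tim10-1 mutant grown at permissive 25 °C to find synthetic lethal compounds; 0% = DMSO yeast wells and 100% = medium wells without yeast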
Numbers without * were called inactive; nt = no result given; ! = a repeat was not active.

SMILES	tim23-1 inh	TIM10 inh	tim10-1 inh	NALP1 yeast inh	NALP3 yeast inh	tim10-1 conf
Cc1ccccc1-n1c(SCC(=O)Nc2ccccc2)nc2nc3c(cc2c1=O)CCCC3	25	23	44*	20	9	10
COc1cccc(CNCc2ccc(OC)cc2OC)c1	-10	1	-3	-5	15	nt
CCN(CC)S(=O)(=O)c1cc(NC(=O)CNc2c(C)n(C)n(-c3ccccc3)c2=O)ccc1C	12	3	37	3	-4	nt
Cc1cc(C(=O)Nc2nnc(C3CCCCC3)s2)no1	47	36	23	nt	-24	nt
Cc1cc(C(=O)CSc2nnc(-c3ccc(Cl)cc3)n2CC2CCCO2)c(C)n1C (stereo not given)	33	14	50*	2	-25	35*
S=c1[nH]nc(CCc2ccccc2)n1Cc1ccccc1	14	30	35	2	15	nt
Cc1c(C(=O)n2cnc3ccccc32)cccc1[N+](=O)[O-]	22	7	28	-2	-11	nt
CC1CCC2C(=O)N(c3ccccc3OC(=O)c3ccccc3)C(=O)C2C1 (stereo not given)	35	10	28	3	-10	nt
COC(=O)C1=C(Nc2ccccc2NC(=O)c2ccccc2C(=O)O)CSC1	28	17	21	nt	5	nt
O=C(NCc1ccco1)c1cc2ccc(O)cc2oc1=O	44	34	55*	-2	1	46*
N=C1C(c2nc3ccccc3c(=O)[nH]2)=C(O)CN1CCO	42	1	22	-6	10	nt
CC(=O)C1=C(C)N(Cc2ccccc2)C(=O)N[C@@H]1c1cccc(C(F)(F)F)c1	38	24	41*	32	16	26
CC(C(=O)Nc1ccccn1)N1C(=O)c2ccccc2S1(=O)=O (stereo not given)	-12	6	-9	nt	9	nt
Cc1noc(C)c1COc1ccccc1C(=O)N(C)Cc1ccc(F)cc1	18	16	21	nt	8	nt
Cc1nn2c(c1-c1ccc(Cl)cc1)N=C(c1ccco1)CC2c1ccccc1 (stereo not given)	38	39	42*	12	4	34*
O=C(Cc1ccsc1)NCc1ccccc1F	-8	3	-6	22	0	nt
COc1ccc(S(=O)(=O)N2CCC(C(=O)NCc3ccncc3)CC2)cc1Cl	10	-5	8	12	17	nt
Cc1ccc(Sc2ccc(CN3CCCC3)cc2[N+](=O)[O-])cc1	18	6	17	8	36	nt
CCn1c(C)c(C2=CCN(S(=O)(=O)c3ccccc3)CC2)c2ccccc21	21	35	29	34	20	nt
N#C/C(=N\Nc1cccc2ccccc12)c1nnc2n1CCCCC2	15	9	40*	4	24	16
CCCN(CCC)C(=O)CC(c1ccccc1)c1cc(C)ccc1O (stereo not given)	33	22	46*	27	5	34*
COc1ccc2ccccc2c1/C=N/NC(=S)Nc1cc(S(=O)(=O)N2CCOCC2)ccc1N1CCOCC1	28	-3	27	14	21	nt
O=S(=O)(c1cccc(Cl)c1)N1CCN(S(=O)(=O)c2ccc3c(c2)OCCO3)CC1	-13	-20	-8	nt	16	nt
Oc1ccc(Br)cc1-c1cc(-c2ccccc2Cl)[nH]n1	17	17	17	16	-10	nt
Cc1ccc(-c2nn(CCC#N)cc2C=C(C#N)C#N)cc1	25	21	45*	34	10	23
SMILES	tim23-1 inh	TIM10 inh	tim10-1 inh	NALP1 yeast inh	NALP3 yeast inh	tim10-1 conf
COc1ccc(NC(=O)[C@@H](NS(=O)(=O)c2cccc(Cl)c2)C(C)C)cc1S(=O)(=O)N1CCOCC1	11	5	5	nt	13	nt
OC(CNCCc1ccc(C(F)(F)F)cc1)COc1ccc2ccccc2c1 (stereo not given)	-94	7	48*	96*	27	-7
Cc1ccn2c(=O)c(NC(=O)c3cccs3)c(C)nc2c1	-9	-2	5	nt	-7	nt
CCC1=C(c2ccc(C)cc2)S(=O)(=O)N=C1N1CCC(C(=O)NCCCN2CCCCC2)CC1	12	9	1	18	30	nt
CSCCC(=O)N1CCC(CCC(=O)NC2CC2)CC1	12	8	10	-5	13	nt
Cc1ccc(S(=O)(=O)N(Cc2ccccc2)c2ccccc2C(=O)NCc2ccco2)cc1	38	12	41*	18	4	20
CC1CC(C)CN(S(=O)(=O)c2ccc(NC(=S)NC(=O)c3ccccc3)cc2)C1 (stereo not given)	-9	-6	19	-6	-6	nt
O=C(Nc1ccc(N2CCN(C(=O)c3cccs3)CC2)cc1)c1cccc(F)c1	34	32	48*	14	9	33*
COc1ccc(-c2cc(-c3ccccc3)c(C#N)c(SCC(=O)Nc3ncc(C)s3)n2)cc1	21	10	42*	9	-2	19
COc1ccccc1N1CCN(CC(=O)Nc2ccc(Cl)c(C(F)(F)F)c2)CC1	40	27	42*	-151	5	29*
CN(C(=O)CSc1ncnc2sccc12)C1CCCCC1	24	6	13	nt	29	nt
O=C(NCc1cccc(Cl)c1)c1ccc2c(c1)OCCO2	11	-10	1	14	-4	nt
Cc1cc(N2CCN(c3ccccc3Cl)CC2)n2cc(-c3ccccc3)nc2n1	46	38	42*	nt	-14	49*
O=C(NC1CCCCC1)c1ccc([N+](=O)[O-])o1	42	14	51*	21	5	36*
NNC(=O)c1[nH]c2ccccc2c1-c1ccccc1	50	25	42*	4	20	35*
COc1ccc(C(=O)Nc2ccc3c4c(cccc24)CC3)cc1	48	23	44*	29	30	30*
CCOCCCNC(=O)CCCOc1ccccc1	15	3	6	-8	-1	nt
Cc1cc(NC(=O)CNCC(c2ccccc2)N(C)C)c([N+](=O)[O-])cc1C (stereo not given)	9	-8	19	-20	15	nt
S=c1[nH]c2ccc3ccccc3c2[nH]1	21	17	19	13	18	nt
Oc1ccc(-c2nccc(-c3ccc(Cl)cc3Cl)n2)cc1	26	37	42*	-2	-11	34*
COc1ccccc1CNC(=O)CC(C)C	6	6	7	8	-8	nt
Cc1ccccc1NC(=O)c1ccc([N+](=O)[O-])o1	39	37	51*	0	13	42*
Cc1nn(Cc2ccc(Cl)cc2)c(C)c1NC(=O)c1c(-c2ccccc2)noc1C	30	28	43*	-56	4	44*
CC(C)CNC(=O)/C(C#N)=C1\N=C(NC(=O)c2ccco2)c2ccccc21	38	27	47*	10	12	-3
S=c1[nH]cc(-c2ccccc2)n1-c1ccccc1	3	-5	44*	-8	9	1
CC(C)c1ccc(-c2cc(C(=O)N3N=C(C(F)F)CC3(O)C(F)F)c3ccccc3n2)cc1 (stereo not given)	37	25	41*	13	14	27
COc1ccccc1N1CCN(C(=O)c2ccc(N3CCCC3=O)cc2)CC1	13	14	5	29	12	nt
O=S(=O)(c1cccc(NC(=S)N2CCN(c3ccccc3)CC2)c1)C(F)F	20	18	33	6	12	nt
